Results filed as inconclusive are left out. Entries that show only a call come without a potency. Values without a mark were called inactive. Active and inactive are the calls of the source. The call rests on the fitted dose curve; in most records, active means well fitted inhibition curve with a large enough effect; inconclusive means small, poorly fitted or top-dose-only effect; inactive means flat fitted curve, though single readings scatter.
Potency means the concentration at half of the fitted maximal effect.

This assay in a line: P-glycoprotein substrates identified in KB-8-5-11 adenocarcinoma cell line, qHTS therapeutic library screen (AID 1346987). Further: nearly all actives have a fitted effect of over 65% in size. As to conditions: KB-8-5-11 (P-gp overexpressing) viability, CellTiter-Glo, 72 h; series mostly up to 44.5 µM. In outline: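 KB-8-5-11: colchicine-selected sub-line of KB-3-1 over-expressing P-gp; assay medium lacked colchicine. 72 h drug exposure at 37 degree C, CellTiter-Glo.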
On the technique in general: qHTS replaces the single test concentration by a dilution series.
In the case of `O=S(=O)(c1ccccc1)c1cnc2c(N3CCNCC3)cccc2c1`, the Potency result is “inactive”.

Turning to `C=CC(C)(O)C(O)CC1C(C)(O)C(O)C(O)C2C(C)(C)CCCC21C` (stereo not drawn), the Potency result is “inactive”.

On to `Cc1cc(C)c(Nc2ccnc(Nc3ccc(C#N)cc3)n2)c(C)c1`, for which the Potency was 9.2 µM (active).

Consider `CCC1C(=O)OC23C=C[C@@H]4C(C(=O)O)=CO[C@H](O[C@@H]12)[C@@H]43` (stereo partly drawn), for which the Potency result is “inactive”.

For the compound `COC(=O)C[C@H]1[C@]2(C)C3=C(C)[C@H](c4ccoc4)C[C@H]3O[C@@H]2[C@H](OC(C)=O)C2[C@](C)(C(=O)OC)C=CC(=O)[C@@]21C` (stereo partly drawn), the Potency result was “inactive”.

Turning to `CC(C)C(CO)Nc1nc(Nc2ccc(C(=O)O)c(Cl)c2)c2ncn(C(C)C)c2n1` (stereo not drawn), the Potency result was “inactive”.

For `CCN1CCN(Cc2ccc(Nc3ncc(F)c(-c4cc(F)c5nc(C)n(C(C)C)c5c4)n3)nc2)CC1`, the Potency is 4.11 µM (active).

`Cc1ccc(S(=O)(=O)c2ccc([N+](=O)[O-])o2)cc1`: the Potency is 4.61 µM (active).

For `CC1(C(=O)O)CCCC2(C)C3=CCC4CC3(CCC12)CC4CO` (stereo not drawn), the Potency result was “inactive”.

As for `CC(=O)OC12COC1CC(O)C1(C)C(=O)C(O)C3=C(C)C(OC(=O)C(O)C(NC(=O)OC(C)(C)C)c4ccccc4)CC(O)(C(OC(=O)c4ccccc4)C21)C3(C)C` (stereo not drawn), the Potency is 0.164 µM (active).

Consider `C/C=C/c1cc(OC)c2c(c1)[C@@H](C)[C@@H](c1ccc(O)c(OC)c1)O2`, for which the Potency result was “inactive”.

In the case of `Cc1ccc(NC(=O)Nc2cc(C(F)(F)F)ccc2F)cc1Nc1ccc2c(c1)NC(=O)/C2=C\c1ccc[nH]1`, the Potency was 13 µM (active).

In the case of `CC(=O)C=C=C1C(C)(C)CC(O[C@@H]2O[C@H](CO)[C@@H](O)[C@H](O)[C@H]2O)CC1(C)O` (stereo partly drawn), the Potency result was “inactive”.

Take `COc1cc(Br)c(S(=O)(=O)Nc2ccc(C(F)(F)F)c(O[C@@H]3CCN(C)C3)c2)cc1OC`: the Potency entry is “inactive”.

Take `CC[C@H](CO)Nc1nc(NCc2ccc(-c3ccccn3)cc2)c2ncn(C(C)C)c2n1`: the Potency was 0.231 µM (active).

On to `COC1CC(O[C@H]2CC[C@@]3(C)C(CCC4C3[C@H](OC(C)=O)[C@@H](OC(=O)/C=C/c3ccccc3)[C@]3(C)C(C(C)=O)CC[C@]43O)C2)OC(C)C1OC1CC(OC)C(OC2CC(OC)C(OC3OC(C)C(OC4OC(CO)C(O)C(O)C4O)C(OC)C3O)C(C)O2)C(C)O1` (stereo partly drawn), for which the activity change, negative = cytotoxicity is -0.0477% [at 9.29 µM].

As to `Nc1nc(-n2cc(C(=O)O)c(=O)c3cc(F)c(N4CC(O)C4)c(Cl)c32)c(F)cc1F`, the Potency result is “inactive”.

Consider `COc1cc2oc(-c3ccc(O)cc3O)cc2c(OC)c1CC=C(C)C`, for which the Potency result is “inactive”.

For `COc1ccc2c(OC)c3ccoc3nc2c1OC`, the Potency result is “inactive”.

Regarding `C=CC/C=C\C/C=C\CCCCCCCc1cccc(O)c1C(=O)O`, the Potency entry is “inactive”.

`O=C(CO)[C@@H](O)[C@H](O[C@@H]1O[C@H](CO)[C@H](O)[C@H](O)[C@H]1O)[C@H](O)CO`: the Potency result was “inactive”.

For the compound `COc1ccc2cc(C(C)C(=O)Oc3ccc(C(N)=S)cc3)ccc2c1` (stereo not drawn), the Potency result was “inactive”.

As for `Cc1ncc(CCCN(C)C)cc1Nc1ncc2c(n1)-c1ccc(C(F)(F)F)cc1NC(=S)C2`, the Potency was 0.0651 µM (active).

For the compound `CCC1=CC2CN(C1)Cc1c([nH]c3ccccc13)[C@@](C(=O)OC)(c1cc3c(cc1OC)N(C)[C@H]1[C@@](O)(C(=O)OC)[C@H](OC(C)=O)[C@]4(CC)C=CCN5CC[C@]31[C@@H]54)C2` (stereo partly drawn), the Potency was 7.09 µM (active).

Regarding `COc1ccc(CC2C(=O)NC(C)C(=O)N(C)C3Cc4ccc(cc4)Oc4cc(ccc4OC4OC(CO)C(O)C(O)C4O)CC(C(=O)NC(C)C(=O)NC(C)C(=O)N2C)N(C)C3=O)cc1` (stereo not drawn), the activity change, negative = cytotoxicity was -5.43% [at 9.29 µM].

Take `CC1=CC(=O)C(=C(C)C)CC2C1CCC2(C)O` (stereo not drawn): the Potency entry was “inactive”.

As for `O=C1CC2(CCCC2)[C@H](O)C(=O)N1CCCCN1CCN(c2ncccn2)CC1`, the Potency entry is “inactive”.

As for `NC(=O)c1cccc2cn(-c3ccc(C4CCCNC4)cc3)nc12` (stereo not drawn), the Potency result was “inactive”.

For the origin of these results see PubChem BioAssay (NCATS).
